{
  "source": "PubChem BioAssay (Tox21)",
  "note": "Values joined by “and” are separate entries in the source; they are usually repeats but may differ in a detail not shown here. Equal entries are not always repeated. Results filed as inconclusive are left out. A number with no mark means an inactive call. Active and inactive are the calls of the source. The call rests on the fitted dose curve; in most records, active means well fitted cell-killing curve with a large enough effect in the repeat runs; inconclusive means weak or mixed curves; inactive means flat fitted curve, though single readings scatter. On the % scale 0 is the no-effect control and ±100 the full control effect; potency means the concentration at half of the fitted maximal effect.",
  "data": [
    {"assay": "qHTS RealTime-Glo MT Cell Viability Assay in HepG2 cells - 8 hour (AID 1224873); further: nearly all actives have a fitted effect of over 55% in size", "settings": "RealTime-Glo luminescence; series mostly up to 76.8 µM; viability change, negative = cytotoxic: at the top concentration", "excerpt": "National Center for Advancing Translational Sciences [NCATS]\nNIH Chemical Genomics Center [NCGC]\nU.S. Environmental Protection Agency [EPA]\nNational Institutes of Environmental Health Sciences [NIEHS]\nNational Toxicology Program [NTP]\nU.S. Food and Drug Administration [FDA]\nMeasure of cell viability is critical in the cell-base assay. Analysis of cell viability is necessary for the characterization of cell responses to cytotoxic drugs and environmental stress. A RealTime-Glo MT Cell Viability Assay to monitor cell viability in real time of continues cell culture during 40 hours of compound treatment was used to screen Tox21 10K library compounds in HepG2 cells. The RealTime-Glo MT Cell Viability Assay is a nonlytic, homogeneous, bioluminescent method to measure cell viability in real time using a simple, plate-based method. The assay involves adding NanoLuc luciferase and a cell-permeant prosubstrate to cells in culture. Viable cells reduce the proprietary prosubstrate to generate a substrate for NanoLuc luciferase. This substrate diffuses from cells into the surrounding culture medium, where it is rapidly used by the NanoLuc Enzyme to produce a luminescent signal. The signal correlates with the number of viable cells, making the assay well suited for cytotoxicity studies.\nTox21 Assay Protocol Summary:\nThe mixture of HepG2 cell suspension and reagents were dispensed at 600cells/6 ul/well in 1536-well tissue culture treated black solid bottom plates using a Multidrop dispenser. After the assay plates were incubated at a 37 C/5% CO2 incubator for 5 hours, 23 nL of compounds dissolved in DMSO, positive and negative controls was transferred to the assay plate by a pintool work station. The plates were incubated at 37 C for 40 hours. The luminescence intensity were measured at 0h, 8h, 16h, 24h, 32h and 40h time points using ViewLux plate reader during compound treatment.", "values": [
      {"compound": "CC(=O)NNc1ccccc1", "viability change, negative = cytotoxic": "-3.38%"},
      {"compound": "C[CH2][Hg][S]c1ccccc1C(=O)O", "Potency": "3.47 µM (active) and 2.13 µM (active)"},
      {"compound": "CCCCCCCCn1sccc1=O", "Potency": "43.7 µM (active) and 16.2 µM (active)"},
      {"compound": "O=C(O)C(O)C(O)C(=O)O", "note": "(stereo not given)", "viability change, negative = cytotoxic": "-0.493%"},
      {"compound": "O=C=NC1CCCCC1", "viability change, negative = cytotoxic": "0.7%"},
      {"compound": "CC(Cc1ccccc1)NCc1ccccc1Cl", "note": "(stereo not given)", "viability change, negative = cytotoxic": "4.32% [at 35.3 µM]"},
      {"compound": "CCCC[N+](CCCC)(CCCC)CCCC", "viability change, negative = cytotoxic": "-0.0733%"},
      {"compound": "C[N+]1(CCC(C(N)=O)(c2ccccc2)c2ccccc2)CCCCC1", "viability change, negative = cytotoxic": "0.691% [at 35.3 µM]"},
      {"compound": "O=[N+]([O-])/C=C/c1ccccc1", "Potency": "49.8 µM (active)"},
      {"compound": "CCCCCCCCCCCCCCCl", "viability change, negative = cytotoxic": "0.244%"},
      {"compound": "CCCCC(CC)CO[N+](=O)[O-]", "note": "(stereo not given)", "viability change, negative = cytotoxic": "3.59%"},
      {"compound": "O=C(O)c1ccc(=O)[nH]c1", "viability change, negative = cytotoxic": "6.77% [at 35.3 µM]"},
      {"compound": "NNCCO", "viability change, negative = cytotoxic": "-1.06%"},
      {"compound": "CC1(C)[C@H](C(=O)O[C@H](C#N)c2cccc(Oc3ccccc3)c2)[C@@H]1C=C(Br)Br", "viability change, negative = cytotoxic": "-9.12%"},
      {"compound": "Cc1cnc(C2=NC(C)(C(C)C)C(=O)N2)c(C(=O)O)c1", "note": "(stereo not given)", "viability change, negative = cytotoxic": "-0.596%"},
      {"compound": "CCCCC(CC)COC(=O)c1c(Br)c(Br)c(Br)c(Br)c1C(=O)OCC(CC)CCCC", "note": "(stereo not given)", "viability change, negative = cytotoxic": "-7.62% [at 35.3 µM]"},
      {"compound": "O=C(NCNC(=O)NC1C(=O)NC(=O)N1CO)NC1C(=O)NC(=O)N1CO", "note": "(stereo not given)", "viability change, negative = cytotoxic": "-0.632%"},
      {"compound": "O=C(NC(=O)c1cc(F)c(F)cc1Cl)Nc1cc(F)ccc1N1CCC(C(=O)O)CC1", "viability change, negative = cytotoxic": "4.48% [at 35.3 µM]"},
      {"compound": "NC(=O)CF", "viability change, negative = cytotoxic": "0.198%"},
      {"compound": "C[N+](C)(C)CCOC(=O)C(O)(c1ccccc1)c1ccccc1", "viability change, negative = cytotoxic": "5.5% [at 35.3 µM]"},
      {"compound": "C=CCc1ccccc1O", "viability change, negative = cytotoxic": "4.71%"},
      {"compound": "CCc1cnc(C2=NC(C)(C(C)C)C(=O)N2)c(C(=O)O)c1", "note": "(stereo not given)", "Potency": "inactive"},
      {"compound": "CC(C)OC(=O)Cc1ccccc1", "viability change, negative = cytotoxic": "-1.91%"},
      {"compound": "CCCN(CCOc1c(Cl)cc(Cl)cc1Cl)C(=O)n1ccnc1", "viability change, negative = cytotoxic": "-21.8%"},
      {"compound": "CC(C)(c1ccccc1)c1cc(-n2nc3ccccc3n2)c(O)c(C(C)(C)c2ccccc2)c1", "viability change, negative = cytotoxic": "1.12% [at 35.3 µM]"},
      {"compound": "COCc1cnc(C2=NC(C)(C(C)C)C(=O)N2)c(C(=O)O)c1", "note": "(stereo not given)", "viability change, negative = cytotoxic": "2.57%"},
      {"compound": "CCCCCl", "viability change, negative = cytotoxic": "-2.52%"},
      {"compound": "COC(=O)C1(O)c2ccccc2-c2ccccc21", "viability change, negative = cytotoxic": "-22.5%"},
      {"compound": "C[C@H](N)[C@H](O)c1ccc(O)c(O)c1", "viability change, negative = cytotoxic": "-1.9% [at 35.3 µM]"},
      {"compound": "Cc1ccccc1", "viability change, negative = cytotoxic": "3.49%"},
      {"compound": "CCCCCCCCCCCCN(C)C", "viability change, negative = cytotoxic": "-4.29%"},
      {"compound": "CCCCC#N", "viability change, negative = cytotoxic": "-1.75%"},
      {"compound": "CCCCOC(=O)CCC(=O)OCCCC", "viability change, negative = cytotoxic": "2.24%"},
      {"compound": "O=C(O)COc1cc(Cl)c(Cl)cc1Cl", "Potency": "inactive"},
      {"compound": "COc1cc(CC(C)N)c(OC)cc1Br", "note": "(stereo not given)", "viability change, negative = cytotoxic": "-4.48%"},
      {"compound": "CON(C)C(=O)Nc1ccc(Cl)cc1", "viability change, negative = cytotoxic": "-2.05%"},
      {"compound": "CCCC(C)(COC(N)=O)COC(=O)NC(C)C", "note": "(stereo not given)", "Potency": "inactive"},
      {"compound": "O=S(=O)(c1ccccc1)c1ccccc1", "viability change, negative = cytotoxic": "0.0679%"},
      {"compound": "O=S(=O)(Cl)Cl", "viability change, negative = cytotoxic": "-4.91%"},
      {"compound": "Cc1nc(N(C)C)nc(OC(=O)N(C)C)c1C", "viability change, negative = cytotoxic": "1.67%"}
    ]}
  ]
}
